Source: PubChem
An excerpt weighted towards active compounds, which were near 1.6% of everything screened.
PREPL inhibitor: human PREPL enzyme inhibition. Q4J6C6. recombinant PREPL, fluorescence polarization activity-based probe. inhibition, % at 5.96 µM. 320,000 tested, 0.68% active; in the data active = inhibition above about 43%;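 note: 0% = enzyme with DMSO and 100% = wells lacking enzyme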
GRK2 inh: inhibitors of human GRK2 displacing RNA aptamer | P25098 | bead flow cytometry, FAM-aptamer displacement from GRK2 | inhibition of aptamer binding, % at 10 µM | 330,000 tested, 0.59% active;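 active = inhibition of aptamer binding above 40%, roughly 3 SD of noise, on plates passing a quality check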;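 note: median bead fluorescence of bound FAM aptamer so fluorescent compounds give negative values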
VLA-4 inh: inhibition in a human VLA-4 binding assay. VLA-4 expressing cells, ligand binding flow cytometry. inhibition, % (about 7 µM as worked out from the volumes in the protocol). 330,000 tested, 0.2% active. AID 2557; in the data active = inhibition above about 50%
DSG3 Ab inh: blocks pemphigus antibody binding to human desmoglein-3; P32926; DSG3-coupled beads, scFv-anti-DSG3-GFP binding, flow cytometry; stronger effect = lower value; binding (percent of control), % at 10 µM; 310,000 tested, 0.48% active;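 active = binding more than 3 SD below its plate's average and above zero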;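 note: hits lower antibody fragment binding to DSG3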
GASC-1 inh: human JMJD2C demethylase inhibition; Q9H3R0; GST-JMJD2C(1-420) H3K9me3 demethylation, DELFIA europium; inhibition, % at 2.35 µM; 330,000 tested, 0.069% active; AID 2099;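 active = more than half of a compound's replicate wells show inhibition beyond 50%, single wells judged on their own value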;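 note: signal counts dimethyl H3K9 product captured on neutravidin plate; 0% = median of DMSO wells and 100% = 0.3 times that DMSO median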
Target sequence (Q9H3R0 1-420 limits assumed): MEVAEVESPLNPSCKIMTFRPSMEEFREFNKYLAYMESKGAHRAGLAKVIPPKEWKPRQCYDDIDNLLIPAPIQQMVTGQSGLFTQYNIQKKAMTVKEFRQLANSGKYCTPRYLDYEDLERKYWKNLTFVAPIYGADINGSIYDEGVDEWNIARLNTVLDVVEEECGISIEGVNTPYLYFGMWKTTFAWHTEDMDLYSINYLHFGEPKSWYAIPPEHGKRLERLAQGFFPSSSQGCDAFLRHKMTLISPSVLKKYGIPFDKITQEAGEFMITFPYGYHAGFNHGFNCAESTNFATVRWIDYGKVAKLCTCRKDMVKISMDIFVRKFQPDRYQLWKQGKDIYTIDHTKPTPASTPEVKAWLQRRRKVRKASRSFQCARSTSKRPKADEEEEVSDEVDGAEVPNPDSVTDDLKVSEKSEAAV
GRK2 CP1: confirmation of human GRK2 inhibitors displacing RNA aptamer | shares compounds with GRK2 inh | bead-bound GRK2, FAM-aptamer displacement, flow cytometry | aptamer displacement, % at 10 µM | 2,000 tested, 4% active;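 active = aptamer displacement above 40%, near three times the noise of non-fluorescent compounds, on plates passing quality checks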;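 note: negative values mostly reflect intrinsic compound fluorescence rather than true enhancement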
Aptamer quench 1: quenches fluorescent RNA aptamer, GRK2 hit artifact; shares compounds with GRK2 inh; Fluorescent RNA aptamer beads, quenching, flow cytometry; stronger effect = higher value; fluorescence change (kMESF span), kMESF (no concentration beside the values); 110 tested, under 10 active; AID 504521;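 active = compounds whose bead fluorescence drops by more than 37 kMESF across the dose range, marking them as dye quenchers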
FAM quench CP1: counter-screen for GRK2 aptamer inhibitors: fluorescent aptamer quenchers. shares compounds with GRK2 inh. Carboxyfluorescein RNA aptamer on beads, flow cytometry quenching; stronger effect = lower value. fluorescence response (% of DMSO), % at 10 µM. 2,000 tested, under 10 active. AID 504580;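 active = compounds that quench the bead-bound fluorescent RNA probe, cutting fluorescence to under half of the solvent control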;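 note: counterscreen run without GRK2 so only probe quenching by compound is measured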
GRK2 confirm 2: human GRK2 inhibition confirmation, cherry pick 2; inhibition of aptamer binding, % at 10 µM; bead-bound GRK2, FAM-aptamer displacement, flow cytometry; shares compounds with GRK2 inh; 360 tested, under 10 active;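 active = inhibition of aptamer binding above 40%, about triple the noise seen with nonglowing compounds, on plates passing quality control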;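 note: negative values mostly come from compounds that fluoresce themselves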
FAM quench CP2: quenches fluorescent RNA aptamer, GRK2 hit artifact | shares compounds with GRK2 inh | carboxyfluorescein RNA aptamer beads, flow cytometry quenching; stronger effect = lower value | fluorescence response vs DMSO, % at 10 µM | 360 tested, under 10 active | AID 588494;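 active = response vs DMSO under 50%, meaning signal dropped by over half, treated as fluorescence quencher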;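 note: labelled aptamer on streptavidin beads without GRK2 as a quench counter-screen; 100% = bead fluorescence of DMSO wells and lower means quenching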
FAM quench PS1: counter-screen for GRK2 aptamer binding inhibitors: aptamer fluorescence quenching; fluorescence ratio to DMSO, % at 11.1 µM; shares compounds with GRK2 inh; Bead-bound FAM RNA aptamer fluorescence quenching, flow cytometry; stronger effect = lower value; 35 tested, under 10 active;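 active = compounds that dim the fluorescent label, raw bead signal shifting by over 33 units between lowest and highest dose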
* marks the source's active call; other numbers are inactive results; i = inactive; nt = no result shown.

SMILES | PREPL inhibitor | GRK2 inh | VLA-4 inh | DSG3 Ab inh | GASC-1 inh | GRK2 CP1 | FAM quench CP1 | others
Cc1ccc2c(c1)C1(OCCO1)C(=O)N2 | -1.1 | 2.0 | -2.8 | 101.5 | -4.6 | nt | nt
CN1CCc2c(sc3c2C(=O)NC(c2ccco2)N3)C1 (stereo not drawn) | 0.5 | 4.0 | 8.2 | 98.7 | 10.4 | nt | nt
COc1ccccc1C(=O)N/C(=C\c1cn(S(=O)(=O)N(C)C)c2ccccc12)C(=O)N1CCOCC1 | -3.1 | 1.0 | 27.3 | 102.4 | 14.4 | nt | nt
C=C(C)Cn1c(SCC(=O)O)nc2c1c(=O)[nH]c(=O)n2C | 4.5 | 3.0 | 5.4 | 97.8 | 1.2 | nt | nt
Cc1nnc(SCCCN2C(=O)c3ccccc3C2=O)o1 | 8.2 | 15.0 | 3.3 | 99.5 | -3.9 | -5.4 | 102.1
O=C(Cn1c(=O)oc2ccccc21)Nc1ccc(Cl)cc1 | 15.8 | 0.0 | 27.4 | 94.3 | -16.0 | nt | nt
Cc1nnc(SCC(=O)NCc2ccco2)[nH]c1=O | 10.1 | 5.0 | -16.2 | 93.4 | 0.3 | nt | nt
Cc1ccc(NC(=O)CCn2c(=O)[nH]c3ccsc3c2=O)cc1F | 7.7 | 71.0* | -4.5 | nt | -26.2 | -0.1 | 99.5
O=C1c2ccccc2C(=O)c2c(Nc3ccc(CCO)cc3)ccc(O)c21 | 28.9 | 3.0 | -7.8 | 96.4 | -1.4 | nt | nt
COc1ccc(-c2ccc3c(N)c(C(=O)c4cccc(OC)c4)sc3n2)cc1 | 16.9 | 26.0 | -23.6 | 91.2 | 18.4 | nt | nt
Cc1cc(=O)[nH]c(SCC(=O)NCc2ccco2)n1 | -3.2 | 54.0* | 5.8 | 103.0 | 13.1 | 94.4* | 99.1 | Aptamer quench 1=2.1;FAM quench PS1=100.0
COc1ccc(C2=NO[C@@H]3C(=O)N(c4cccc(C)c4C)C(=O)[C@H]23)cc1OC | 8.4 | 0.0 | 19.1 | 97.2 | 2.8 | nt | nt | GRK2 confirm 2=9.7;FAM quench CP2=100.0
CCn1c(=N)n(CC(=O)c2ccc(Br)s2)c2ccccc21 | 4.0 | 5.0 | 7.8 | 85.1 | 6.2 | nt | nt
Cc1cc(C)cc(NC(=O)CCn2cnc3cc(C)c(C)cc32)c1 | -6.9 | 0.0 | -146.7 | 106.0 | -3.6 | nt | nt
COc1ccc(/C=N/NC(=O)c2cccc3ccccc23)c(OC)c1OC | -1.3 | 1.0 | -5.1 | 112.9 | -4.3 | nt | nt
CCOC(=O)c1ccccc1NC(=O)Cc1c(C(=O)O)n(C)c2ccccc12 | 8.2 | 50.0* | 0.0 | 101.6 | 7.9 | -1.8 | 95.1
COCCN1CCN(C(=O)C2CCC(=O)N(Cc3cccc(C(F)(F)F)c3)C2)CC1 (stereo not drawn) | nt | 0.0 | -5.0 | 100.1 | 5.4 | nt | nt
CN(Cc1ccccc1)C(=O)c1[nH]cnc1C(=O)Nc1cccc(Cl)c1 | 10.2 | 0.0 | 12.5 | 103.6 | 2.5 | 0.8 | 102.0
COc1ccc(C2=NO[C@@H]3C(=O)N(c4ccc(C)cc4C)C(=O)[C@H]23)cc1OC | -3.8 | 0.0 | 9.9 | 102.7 | 156.7 | nt | nt | GRK2 confirm 2=-3.2;FAM quench CP2=104.0
CCOc1ccccc1N(C)C(=O)CCS(=O)(=O)c1ccc2c(c1)NC(=O)CO2 | 19.4 | 0.0 | -5.2 | 92.6 | -29.5 | nt | nt | GRK2 confirm 2=i;FAM quench CP2=107.0
O=C1NC[C@H](Cc2ccccc2)N(C[C@H]2CCCN2C[C@H](Cc2ccccc2)N2C[C@H](Cc3ccccc3)N(CCc3ccccc3)C(=O)C2=O)C1=O | nt | nt | nt | 110.7 | nt | nt | nt
Cc1cnc(NC(=O)Cc2c[nH]c3ccccc23)s1 | 20.2 | 51.0* | 17.9 | 103.5 | -5.7 | -0.6 | 99.2
O=C(NCCCN1CCN(c2ccccc2F)CC1)Nc1ccc(F)cc1 | 17.7 | 0.0 | -19.2 | 115.1 | -17.5 | -1.1 | 100.6
O=C(c1ccccc1)c1ccc(C(=O)N2CCN(c3ccccc3O)CC2)cc1 | nt | nt | nt | 98.6 | nt | nt | nt
c1ccc(Cc2noc(CN3CCCC(CN4CCOCC4)C3)n2)cc1 (stereo not drawn) | 1.0 | 0.0 | -9.0 | 89.8 | -2.5 | nt | nt
SMILES | PREPL inhibitor | GRK2 inh | VLA-4 inh | DSG3 Ab inh | GASC-1 inh | GRK2 CP1 | FAM quench CP1 | others
CCOC(=O)C1=C(C)NC(C)=C(C(=O)OCC)C1C(=O)OCC(=O)N1CCCCC1C (stereo not drawn) | 7.0 | 0.0 | 6.3 | 98.5 | -3.8 | nt | nt
COc1ccc(C(=O)NNC(=S)NC(=O)c2cc(-c3ccccc3)nc3ccccc23)cc1 | 9.7 | 0.0 | -1.4 | 60.1 | -0.4 | nt | nt
CNC(=O)c1[nH]cnc1C(=O)Nc1cccc(Cl)c1 | -8.9 | 91.0* | 14.9 | 99.7 | 8.5 | 93.3* | 98.1 | Aptamer quench 1=4
O=C(NC1CC1)c1cccc(Nc2ccc(-c3ccc4c(c3)OCCO4)nn2)c1 | 25.9 | 3.0 | -16.9 | 100.4 | 2.6 | 11.2 | 102.7
O=C(NC1CC1)c1cc(=S)[nH]c2ccccc12 | 12.5 | 29.0 | 20.9 | 96.6 | 3.5 | 1.4 | 99.3
Cc1cnc(C(=O)OCC(=O)c2cc(C)n(C)c2C)cn1 | 0.1 | 1.0 | 35.8 | 98.7 | 11.3 | nt | nt
CC(C)C[C@H]1CNC(=S)N1CC1CCCN1C[C@H](CC(C)C)N1C[C@H](Cc2ccccc2)N(CC2CCCCCC2)C1=S (stereo partly drawn) | nt | nt | nt | 101.5 | nt | nt | nt
O=C(NCc1ccc(Cl)cc1)c1cc([N+](=O)[O-])ccc1Cl | -8.5 | 0.0 | 1.8 | 94.8 | 0.9 | nt | nt
COC(=O)Cc1c(O)ccn(C2CC2)c1=O | -1.5 | 75.0* | -4.0 | 102.5 | 13.3 | -7.1 | 101.7
CCOC(=O)c1ccccc1NC(=O)COC(=O)c1ccccc1C(=O)N(C)c1ccccc1 | 5.3 | 44.0* | 0.4 | 102.5 | -7.5 | -1.6 | 97.9
Cc1ccc(C(=O)OCC(=O)Nc2nc(-c3ccccc3)cs2)cc1NC(=O)c1ccco1 | -29.8 | 4.0 | -6.3 | 110.8 | -17.4 | nt | nt
O=C(N/N=C/c1cc2c(cc1[N+](=O)[O-])OCO2)c1ccccn1 | 5.7 | 0.0 | -4.0 | 73.6 | 178.9 | nt | nt
O=C(CCSCCC(=O)NCc1ccccc1)NCc1ccccc1 | 4.7 | 87.0* | -11.7 | 110.0 | -2.5 | 1.2 | 100.6
NC(=S)Nc1cccc2cccnc12 | 16.3 | 0.0 | -8.4 | 107.2 | 9.7 | nt | nt
CCC(CO)NCc1ccc(OCC(O)c2ccccc2)c(OC)c1 (stereo not drawn) | 6.0 | 5.0 | 11.3 | 115.1 | -17.6 | nt | nt
Cc1ccc(S(=O)(=O)C2(C(=O)NC3CCCC3)CC2)cc1 | 3.5 | 0.0 | 0.0 | 100.6 | 3.6 | nt | nt | GRK2 confirm 2=-27.8;FAM quench CP2=103.0
